# Test: small-molecule microarray binders of probe aWnt5a, primary screen, biochemical, biotinylated probe, 635/667 nm fluorescence (AID 1113);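 also: score merges 667 nm fluorescence intensity with signal-to-noise per printed feature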
# Conditions: higher = more signal
row,Compound,composite z-score
1,COC(=O)[C@H](C)NC(=O)CCC1CC(OC(=O)NCCc2ccc(F)cc2)CC2(CCCC(COC(=O)NCCc3ccc(Cl)cc3)O2)O1 (stereo partly specified),-0.224
2,C=COC[C@H]1CN2[C@@H](CC[C@@H](C)[C@@H]2c2ccc(Br)cc2)C(=O)O1,-0.176
3,CN1C(=O)C2C=CC(C(O)c3ccc(Br)cc3)N(N(c3ccccc3)c3ccccc3)C2C1=O (stereo unspecified),0.0873
4,COC(=O)[C@H](C)NC(=O)[C@@H](C)CO,-0.0445
5,O=C1[C@H]2[C@H]3[C@H](O)[C@H](O)CC(=NOCc4ccccc4)[C@@H]3CC[C@H]2C(=O)N1Cc1ccccc1,-0.197
6,CC(C)[C@@H](OCc1ccccc1)[C@H](C)C=NOC[C@@H](C)[C@H](OCc1ccccc1)C(C)C,-0.101
7,CCOC(=O)[C@H](Cc1ccccc1)NC(=O)CCC1CC(OC(=O)NCc2ccc3c(c2)OCO3)CC2(CCCC(COC(=O)NCC3CCCCC3)O2)O1 (stereo partly specified),-0.0179
8,COC(=O)[C@@H]1CC[C@H](C)[C@@H](c2ccc(C)cc2)N1C(=O)c1ccc(C=NOC[C@@H](O)COCc2ccco2)cc1,-0.21
9,Cc1cc2c(nc1C)CCCN2CC(O)CN1CCN(C)CC1 (stereo unspecified),0.212
10,C=C(CCCC)C(=O)CC[C@@H](OC(C)=O)c1cccc(OCCO)c1,-0.12
11,CCOC(=O)[C@H](Cc1ccccc1)NC(=O)CCC1CC(OC(=O)NCc2ccc3c(c2)OCO3)CC2(CCCC(COC(=O)NCC(c3ccccc3)c3ccccc3)O2)O1 (stereo partly specified),-0.175
12,C#CCCCON=C1C[C@@H](O)[C@@H](O)[C@@H]2[C@@H]3C(=O)N(c4cccc(Oc5ccccc5)c4)C(=O)[C@@H]3CC[C@@H]12,-0.0808
13,CC(C)CON=C1C[C@@H](O)[C@@H](O)[C@@H]2[C@@H]3C(=O)N(C[C@@H]4CCCO4)C(=O)[C@@H]3CC[C@H]12,-0.178
14,CCN1C(=O)[C@H]2[C@H]3[C@H](O)[C@H](O)CC(=NO[C@@H]4O[C@H](CO)[C@@H](O)[C@H](O)[C@H]4O)[C@@H]3CC[C@H]2C1=O,-0.18
15,COc1ccc(-c2ccc3c(n2)CCCN3CC(O)CN2CCCc3nc(C)c(C)cc32)cc1 (stereo unspecified),0.459
16,CO[C@H]1O[C@H](CO)[C@@H](OC(=O)Nc2ccc3c(c2)OCO3)[C@H](OC(=O)Nc2ccccc2-c2ccccc2)[C@@H]1OC(=O)Nc1ccccc1-c1ccccc1,0.0601
17,COC(=O)CC1OC1[C@H](C)[C@@H](OC)C(C)C (stereo partly specified),-0.1
18,CO[C@@H]1COC(=O)CC=C[C@@H](C)[C@@H]2C=C[C@H](O)[C@@H](COC(=O)[C@H](C)NC(=O)CC=C[C@H]1C)O2,-0.103

row,Compound,composite z-score
1,N#Cc1ccc(NN2C(C(O)c3cc(C(F)(F)F)cc(C(F)(F)F)c3)C=CC3C(=O)N(c4ccccc4)C(=O)C32)cc1 (stereo unspecified),-0.0009
2,CCOC(=O)NN=C1C[C@@H](O)[C@@H](O)[C@@H]2[C@@H]3C(=O)N(C[C@@H]4CCCO4)C(=O)[C@@H]3CC[C@@H]12,-0.0721
3,COCCOC(=O)N1C(=O)[C@@]2(c3cc(C#CC4(O)CCCCCC4)ccc31)[C@H](C(=O)N1CCN(c3ncccn3)CC1)[C@H]1C(=O)O[C@H](c3ccccc3)[C@H](c3ccccc3)N1[C@@H]2c1ccc(OCCO)cc1,0.0136
4,C=CC[C@]1(C(=O)NCc2ccccc2)N=C(c2ccc(OCCCO)cc2)O[C@H]1c1ccccc1,-0.0944
5,COc1ccc(O[C@H]2C=C[C@@H](c3ccccc3)O[C@@H]2COC(=O)CCC(C)=NOC(C)CN2CCCCc3nc(C)c(C)cc32)cc1 (stereo partly specified),-0.157
6,CO[C@@H]1COC(=O)CC=C[C@@H](C)[C@@H]2C=C[C@@H](O)[C@@H](COC(=O)CC=C[C@H]1C)O2,-0.252
7,CCOC(=O)[C@H](Cc1ccccc1)NC(=O)CCC1CC(OC(=O)NCCc2ccc(F)cc2)CC2(CCCC(COC(=O)NCC(c3ccccc3)c3ccccc3)O2)O1 (stereo partly specified),-0.124
8,C[C@H]1CC[C@@H](C(=O)O)N[C@@H]1c1ccc(C#CCN(C)C)cc1,-0.152
9,O=C1NC(=O)C2C1C=CC(C(O)Cc1ccccc1)N2Nc1ccccn1 (stereo unspecified),0.0328
10,CCOC(=O)CCN1C(=O)[C@H]2[C@H]3[C@H](O)[C@H](O)CC(=NOC[C@@H](O)COCc4ccco4)[C@@H]3CC[C@H]2C1=O,-0.0462
11,CC(C)(C)N1C(=O)[C@H]2[C@H]3[C@H](O)[C@H](O)CC(=NOCc4ccccc4)[C@@H]3CC[C@H]2C1=O,-0.0194
12,COC(=O)[C@@]1(Cc2ccccc2)[C@H]2c3cc(C(=O)N4CCCC4)n(Cc4ccccn4)c3C[C@H]2CN1C(=O)c1ccccc1,0.752
13,C[C@@H](c1ccccc1)N1C(=O)[C@H]2[C@H]3[C@H](O)[C@H](O)CC(=NOC[C@@H](O)COCc4ccco4)[C@@H]3CC[C@H]2C1=O,-0.124
14,COc1ccc(O[C@H]2C=C[C@@H](c3ccccc3)O[C@@H]2COC(=O)CCC(C)=NOCC[C@@H]2C=C[C@H](OC(C)=O)[C@@H](COC(C)=O)O2)cc1,0.0495
15,O=C1[C@H]2[C@H]3[C@H](O)[C@H](O)CC(=NOC[C@@H](O)COCc4ccco4)[C@H]3CC[C@H]2C(=O)N1c1cccc(Oc2ccccc2)c1,-0.0792
16,COC(=O)CC=C[C@@H](C)[C@@H](C=NO[C@@H](C)c1cc(-c2c(C)cc(C)cc2C)no1)OC,-0.295
17,COc1ccc(COC(=O)NN=C2C[C@@H](O)[C@@H](O)[C@@H]3[C@@H]4C(=O)N(Cc5ccc6c(c5)OCO6)C(=O)[C@@H]4CC[C@@H]23)cc1,-0.0465
18,C[C@@H]1CCC2C(=O)N(Cc3ccccc3)C[C@@H](O)CN2[C@H]1c1ccc(Br)cc1 (stereo partly specified),-0.169

# From PubChem BioAssay
